PubChem BioAssay (NCATS)
“And” between values parts separate entries of the source, which are not always exact repeats. Identical values can stand only once. Records with an inconclusive call do not appear. Where a call stands in place of a potency, no number is given. Some structures have more than one record in an assay (separate samples or runs), and their calls can disagree. The source made the active and inactive calls. Unless noted, calls come from the whole dose curve; as a rule, active = well fitted curve in the direction sought with a large enough effect; inconclusive = small, poorly fitted or top-dose-only effect, or another doubt; inactive = no such curve, though single readings can be large; an effect the other way counts as inactive or inconclusive.

Columns and labels:
[1] = target: Protein phosphatase 1D (Homo sapiens) (UniProt O15297); test: Rhodamine-PBP qHTS Assay for Modulators of WT P53-Induced Phosphatase 1 (WIP1) (AID 1347425)
Sequence of Protein phosphatase 1D (Homo sapiens) (O15297 whole entry, looked up): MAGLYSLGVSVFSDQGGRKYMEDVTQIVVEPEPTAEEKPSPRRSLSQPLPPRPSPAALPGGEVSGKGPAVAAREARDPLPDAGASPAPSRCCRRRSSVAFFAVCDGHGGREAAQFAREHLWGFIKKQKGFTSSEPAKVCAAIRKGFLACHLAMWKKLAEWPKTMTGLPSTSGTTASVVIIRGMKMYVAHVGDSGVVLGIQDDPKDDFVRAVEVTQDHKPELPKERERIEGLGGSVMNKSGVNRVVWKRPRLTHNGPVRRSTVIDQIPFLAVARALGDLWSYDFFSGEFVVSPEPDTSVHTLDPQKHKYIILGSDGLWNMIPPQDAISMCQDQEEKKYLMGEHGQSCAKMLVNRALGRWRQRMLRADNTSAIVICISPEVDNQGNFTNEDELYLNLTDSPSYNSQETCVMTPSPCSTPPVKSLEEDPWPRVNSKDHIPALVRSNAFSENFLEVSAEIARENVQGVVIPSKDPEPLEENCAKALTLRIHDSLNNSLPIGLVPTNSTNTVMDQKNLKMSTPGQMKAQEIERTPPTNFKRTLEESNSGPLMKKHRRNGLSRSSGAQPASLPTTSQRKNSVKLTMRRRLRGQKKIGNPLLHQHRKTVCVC
In short: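 WIP1 (5 nM final) was preincubated with compound for 1 hour at room temperature. It then dephosphorylated 10 uM VEPPL-pS-QETFS peptide in Tris-HCl pH 7.5 with 30 mM MgCl2. Released Pi was detected by 10 uM Rh-PBP fluorescence (ex 525/em 598 nm) read at 1-min intervals for 11 min, as delta f1 - f0.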

[2] = Primary qHTS for inhibitors of La Crosse Virus (LACV) - induced cell death in SH-SY5Y cells (AID 1508616); note: potency is the fitted concentration of half-maximal effect
In short: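 SH-SY5Y, 6000 cells/well; cpd via pin tool in DMSO; LACV 0.01 MOI; 6 d 37C 5% CO2; ATPLite, 5 min RT; luminescence normalized to ±virus DMSO controls.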

[3] = target: Calcium and integrin-binding protein 1 (Homo sapiens) (UniProt Q99828); test: Primary qHTS for Identification of Calcium Integrin Binding Protein 1 (CIB1) Competitor (AID 1508620);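 note: GST tagged CIB1 binding a fluorescein labelled alphaIIb integrin peptide tracer; top concentration of the series differs between compounds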
Sequence of Calcium and integrin-binding protein 1 (Homo sapiens) (Q99828 whole entry, looked up): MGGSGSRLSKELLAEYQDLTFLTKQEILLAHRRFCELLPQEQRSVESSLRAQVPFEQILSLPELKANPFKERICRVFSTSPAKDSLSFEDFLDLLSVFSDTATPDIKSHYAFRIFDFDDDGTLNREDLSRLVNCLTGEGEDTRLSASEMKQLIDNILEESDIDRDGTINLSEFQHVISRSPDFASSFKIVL
In short: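 CIB1-GST (1 uM final) and compound incubated 15 min at room temperature before adding FITC-alphaIIb peptide tracer (100 nM final). Competition for binding read by fluorescence polarization (ex 480, em 540) after another 15 min at room temperature.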

[4] = Primary qHTS for small molecule stabilizers of the endoplasmic reticulum resident proteome: Secreted ER Calcium Modulated Protein (SERCaMP) assay (AID 1508630)
In short: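 The SH-SY5Y reporter protocol was run at 3 concentrations up to 38.3 uM (primary) or 11 concentrations (follow-up): 16 h compound, 100 nM thapsigargin for 4 h, then extracellular luciferase luminescence.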

[5] = A High-Content qHTS Against Drug Library for the Identification of Small Molecules that Inhibit DYT1 Early Onset Primary Dystonia-Associated Cell Pathology (AID 1645839; calls by dose curve; note: series mostly up to about 46 µM)
In short: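 High-content imaging quantified EGFP-TorsinA mislocalization in HEK293-derived cells inducibly expressing DYT1 mutant torsinA, after 48 h exposure to compound given together with tetracycline induction. Cell count served as a toxicity channel alongside %pathology.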

[6] = target: Cytochrome P450 2C9 (Homo sapiens) (UniProt P11712); test: Cytochrome P450 family 2 subfamily C member 9 (CYP2C9) small molecule antagonists: luciferase biochemical (cell-free) qHTS assay (AID 1645842; active = well fitted curve in the direction sought with a large enough effect in the repeat runs; an effect the other way counts as inactive or inconclusive; note: nearly all actives have a fitted effect of over 55% in size; note: potency is the fitted concentration of half-maximal effect)
Sequence of Cytochrome P450 2C9 (Homo sapiens) (P11712 whole entry, looked up): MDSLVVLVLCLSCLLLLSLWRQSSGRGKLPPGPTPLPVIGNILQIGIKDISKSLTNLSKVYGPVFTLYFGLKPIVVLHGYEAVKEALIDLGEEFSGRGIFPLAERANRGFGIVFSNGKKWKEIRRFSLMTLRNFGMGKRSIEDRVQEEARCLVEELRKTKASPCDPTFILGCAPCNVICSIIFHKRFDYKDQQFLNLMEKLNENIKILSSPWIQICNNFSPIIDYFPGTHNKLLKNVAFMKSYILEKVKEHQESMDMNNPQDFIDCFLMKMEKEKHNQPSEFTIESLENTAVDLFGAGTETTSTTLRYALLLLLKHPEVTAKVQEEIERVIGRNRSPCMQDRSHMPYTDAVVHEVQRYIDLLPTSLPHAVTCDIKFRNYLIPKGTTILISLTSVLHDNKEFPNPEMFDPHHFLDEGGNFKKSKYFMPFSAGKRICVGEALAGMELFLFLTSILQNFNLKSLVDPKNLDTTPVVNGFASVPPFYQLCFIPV
In short: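 P450-Glo CYP2C9 system: proluciferin substrate with enzyme in mix containing 0.4% BSA, 10 min at room temperature, then NADPH regeneration solution added and incubated 1 h at 37C. Detection reagent stopped reaction; luminescence read after 20 min as RLU.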

[7] = Primary qHTS for inhibitors of nuclear receptor binding SET domain protein 2 (NSD2) in an isogenic RCH-ACV NSD2 p.E1099K mutant (9B) (AID 1645876); note: nearly all actives have a fitted effect of over 70% in size; note: potency is the fitted concentration of half-maximal effect
[8] = Primary qHTS for inhibitors of nuclear receptor binding SET domain protein 2 (NSD2) in an RCH-ACV wild type WT cells (2C) (AID 1645877); note: nearly all actives have a fitted effect of over 70% in size; note: potency is the fitted concentration of half-maximal effect
[9] = target: Rap guanine nucleotide exchange factor 3 (Homo sapiens) (UniProt O95398); test: Confirmatory qHTS for antagonist of cAMP-regulated guanine nucleotide exchange factor 3 (EPAC1) (AID 1645880); note: nearly all actives have a fitted effect of over 55% in size
Sequence of Rap guanine nucleotide exchange factor 3 (Homo sapiens) (O95398 whole entry, looked up): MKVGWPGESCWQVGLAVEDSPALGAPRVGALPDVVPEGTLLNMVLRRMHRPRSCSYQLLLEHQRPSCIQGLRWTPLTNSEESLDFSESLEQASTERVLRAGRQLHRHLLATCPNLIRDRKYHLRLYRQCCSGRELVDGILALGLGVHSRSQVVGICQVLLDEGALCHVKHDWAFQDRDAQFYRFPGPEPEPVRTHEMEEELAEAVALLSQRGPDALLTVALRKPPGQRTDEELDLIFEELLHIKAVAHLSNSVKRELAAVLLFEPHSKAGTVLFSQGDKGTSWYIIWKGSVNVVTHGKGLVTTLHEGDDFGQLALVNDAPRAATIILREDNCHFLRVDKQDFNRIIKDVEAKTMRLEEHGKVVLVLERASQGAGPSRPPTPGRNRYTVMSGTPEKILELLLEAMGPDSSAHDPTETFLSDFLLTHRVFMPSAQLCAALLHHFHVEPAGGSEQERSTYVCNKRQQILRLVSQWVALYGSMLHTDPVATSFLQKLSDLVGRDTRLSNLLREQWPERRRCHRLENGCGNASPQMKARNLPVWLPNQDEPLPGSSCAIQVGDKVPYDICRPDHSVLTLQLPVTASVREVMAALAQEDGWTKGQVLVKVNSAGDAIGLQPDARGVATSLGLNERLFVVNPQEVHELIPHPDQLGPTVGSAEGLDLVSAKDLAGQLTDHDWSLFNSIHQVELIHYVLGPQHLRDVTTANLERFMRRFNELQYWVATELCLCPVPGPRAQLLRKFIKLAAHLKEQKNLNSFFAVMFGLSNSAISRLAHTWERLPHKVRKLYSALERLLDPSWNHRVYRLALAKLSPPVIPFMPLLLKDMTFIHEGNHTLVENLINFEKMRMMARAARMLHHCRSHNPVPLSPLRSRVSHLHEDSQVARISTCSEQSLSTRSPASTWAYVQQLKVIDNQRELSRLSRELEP
In short: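 Released BODIPY-GDP fluoresces less than Rap1-bound BODIPY-GDP; the signal is followed at 480/540 nm at 5-min intervals over 30 min, after 5 min at room temperature. Reactions contain 100 nM EPAC1, 250 nM RAP1B-BODIPY-GDP and 50 uM GDP; results are normalized to ATA and DMSO.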

[10] = target: Cytochrome P450 2D6 (Homo sapiens) (UniProt P10635); test: Cytochrome P450 family 2 subfamily D member 6 (CYP2D6) small molecule antagonists: luciferase biochemical (cell-free) qHTS assay (AID 1645840; active = well fitted curve in the direction sought with a large enough effect in the repeat runs; an effect the other way counts as inactive or inconclusive; note: nearly all actives have a fitted effect of over 55% in size; note: potency is the fitted concentration of half-maximal effect)
Sequence of Cytochrome P450 2D6 (Homo sapiens) (P10635 whole entry, looked up): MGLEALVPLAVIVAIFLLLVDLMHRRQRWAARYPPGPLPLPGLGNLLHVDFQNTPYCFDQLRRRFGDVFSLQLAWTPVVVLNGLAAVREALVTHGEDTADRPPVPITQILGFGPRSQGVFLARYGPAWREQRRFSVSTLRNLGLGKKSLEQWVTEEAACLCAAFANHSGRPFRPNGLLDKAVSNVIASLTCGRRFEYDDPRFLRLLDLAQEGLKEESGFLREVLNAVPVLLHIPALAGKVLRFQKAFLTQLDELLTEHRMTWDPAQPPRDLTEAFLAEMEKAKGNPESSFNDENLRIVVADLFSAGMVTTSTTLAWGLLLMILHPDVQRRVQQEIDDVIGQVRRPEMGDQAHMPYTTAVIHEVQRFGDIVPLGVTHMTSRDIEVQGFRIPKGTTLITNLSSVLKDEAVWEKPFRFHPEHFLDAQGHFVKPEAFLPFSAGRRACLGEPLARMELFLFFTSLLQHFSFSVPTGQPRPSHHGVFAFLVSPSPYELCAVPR
In short: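 P450-Glo CYP2D6 system: proluciferin substrate converted by enzyme to luciferin, read by luminescence proportional to activity. Enzyme-substrate mix with compound 10 min at room temperature, then NADPH regeneration 1 h before detection reagent.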

[11] = target: Cytochrome P450 3A4 (Homo sapiens) (UniProt P08684); test: Cytochrome P450 family 3 subfamily A member 4 (CYP3A4) small molecule antagonists: luciferase qHTS assay (AID 1645841; active = well fitted curve in the direction sought with a large enough effect in the repeat runs; an effect the other way counts as inactive or inconclusive; note: nearly all actives have a fitted effect of over 45% in size)
Sequence of Cytochrome P450 3A4 (Homo sapiens) (P08684 whole entry, looked up): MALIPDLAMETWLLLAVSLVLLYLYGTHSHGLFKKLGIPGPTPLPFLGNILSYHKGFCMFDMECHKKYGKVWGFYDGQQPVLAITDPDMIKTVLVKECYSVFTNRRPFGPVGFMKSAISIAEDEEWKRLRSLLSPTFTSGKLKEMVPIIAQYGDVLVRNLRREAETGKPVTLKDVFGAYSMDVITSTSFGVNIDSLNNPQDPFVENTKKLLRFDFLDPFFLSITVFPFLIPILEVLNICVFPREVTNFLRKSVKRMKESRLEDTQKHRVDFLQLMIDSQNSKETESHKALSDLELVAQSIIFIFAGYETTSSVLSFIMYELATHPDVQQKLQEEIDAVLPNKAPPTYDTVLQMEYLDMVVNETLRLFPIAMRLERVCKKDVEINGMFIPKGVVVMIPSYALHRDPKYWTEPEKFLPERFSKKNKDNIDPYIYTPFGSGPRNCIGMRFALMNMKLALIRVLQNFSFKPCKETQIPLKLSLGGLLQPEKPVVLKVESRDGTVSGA
In short: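 Luminescent CYP3A4 activity readout: compounds plus enzyme-substrate mix 10 min at room temperature, reaction started with NADPH regenerating system for 1 h, stopped with detection reagent, read after 20 min. Ketoconazole served as control.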

Q: For `Cc1cccc(N(C)C(=S)Oc2ccc3ccccc3c2)c1`, which outcome [1] is on record?
A: inactive

Q: What about the Potency [2] of the same compound?
A: inactive

Q: What about the outcome [3] of the same compound?
A: inactive

Q: And the Potency [4]?
A: inactive

Q: What about the Potency [5] of the same compound?
A: inactive

Q: And the Potency [6]?
A: 11 µM (active)

Q: What about the Potency [7] of the same compound?
A: inactive

Q: What about the Potency [8] of the same compound?
A: inactive and 14.8 µM (active)

Q: And the outcome [9]?
A: inactive

Q: For `COC(=O)Nc1nc2ccc(S(=O)c3ccccc3)cc2[nH]1` (stereo unspecified), which outcome [1] is on record?
A: inactive

Q: And the Potency [2]?
A: 0.355 µM (active)

Q: And the outcome [3]?
A: inactive

Q: And the Potency [10]?
A: 12.3 µM (active)

Q: What about the Potency [6] of the same compound?
A: inactive

Q: And the Potency [7]?
A: 10.5 µM (active) and 596 nM (active)

Q: And the Potency [8]?
A: 7.42 µM (active) and 335 nM (active)

Q: Which outcome [1] does the source give for `CS(=O)(=O)c1ccc([C@@H](O)[C@@H](CO)NC(=O)C(Cl)Cl)cc1` here?
A: inactive

Q: And the Potency [2]?
A: inactive

Q: What about the outcome [3] of the same compound?
A: inactive

Q: And the Potency [4]?
A: inactive

Q: And the Potency [5]?
A: inactive

Q: And the Potency [6]?
A: inactive

Q: What about the Potency [7] of the same compound?
A: inactive

Q: What does the source list for `O=C(O)c1cc(=O)[nH]c(=O)[nH]1`?
A: outcome [1]: inactive; Potency [2]: inactive; outcome [3]: inactive; Potency [5]: inactive; Potency [10]: inactive; Potency [6]: inactive; Potency [7]: inactive; Potency [8]: inactive

Q: For `CCCCOc1ccc(CC(=O)NO)cc1`, which outcome [1] is on record?
A: inactive

Q: And the Potency [2]?
A: inactive

Q: What about the outcome [3] of the same compound?
A: inactive

Q: And the Potency [4]?
A: inactive

Q: And the Potency [10]?
A: 12.3 µM (active)

Q: What about the Potency [6] of the same compound?
A: 17.4 µM (active)

Q: What about the Potency [7] of the same compound?
A: inactive and 16.6 µM (active)

Q: What about the Potency [8] of the same compound?
A: inactive and 16.6 µM (active)

Q: Which results are given for `CN(C)CCc1c[nH]c2ccc(CS(=O)(=O)N3CCCC3)cc12`?
A: outcome [1]: inactive; Potency [2]: inactive; outcome [3]: inactive; Potency [5]: inactive; Potency [10]: inactive; Potency [6]: inactive; Potency [7]: inactive; Potency [8]: inactive

Q: With `CC(=O)[C@H]1CC[C@H]2[C@@H]3CC=C4C[C@@H](O)CC[C@]4(C)[C@H]3CC[C@]12C` as the compound, how does the outcome [1] read?
A: inactive

Q: What about the Potency [2] of the same compound?
A: inactive

Q: And the outcome [3]?
A: inactive

Q: What about the Potency [5] of the same compound?
A: inactive

Q: And the Potency [10]?
A: inactive

Q: What about the Potency [6] of the same compound?
A: inactive

Q: And the Potency [7]?
A: inactive

Q: What about the Potency [8] of the same compound?
A: inactive

Q: With `NNC(=O)c1ccncc1` as the compound, how does the outcome [1] read?
A: inactive

Q: What about the Potency [2] of the same compound?
A: inactive

Q: What about the outcome [3] of the same compound?
A: inactive

Q: And the Potency [5]?
A: inactive

Q: What about the Potency [10] of the same compound?
A: inactive

Q: What about the Potency [6] of the same compound?
A: inactive

Q: And the Potency [7]?
A: inactive

Q: What about the Potency [8] of the same compound?
A: inactive

Q: For `CC(C)(C#N)c1cc(Cn2cncn2)cc(C(C)(C)C#N)c1`, which outcome [1] is on record?
A: inactive

Q: What about the Potency [2] of the same compound?
A: inactive

Q: And the outcome [3]?
A: inactive

Q: What about the Potency [5] of the same compound?
A: inactive

Q: What about the Potency [10] of the same compound?
A: inactive

Q: What about the Potency [6] of the same compound?
A: 6.17 µM (active)

Q: What about the Potency [7] of the same compound?
A: inactive

Q: And the Potency [8]?
A: inactive

Q: For `CCC(=O)O[C@]1(C(=O)SCF)[C@H](C)C[C@H]2[C@@H]3C[C@H](F)C4=CC(=O)C=C[C@]4(C)[C@@]3(F)[C@@H](O)C[C@@]21C`, which outcome [1] is on record?
A: inactive

Q: And the Potency [2]?
A: inactive

Q: And the outcome [3]?
A: inactive

Q: What about the Potency [4] of the same compound?
A: inactive

Q: What about the Potency [5] of the same compound?
A: inactive

Q: And the Potency [10]?
A: inactive

Q: What about the Potency [8] of the same compound?
A: inactive

Q: Which results are given for `O=C(O)c1ccc(-n2nc(-c3ccccc3O)nc2-c2ccccc2O)cc1`?
A: outcome [1]: inactive; Potency [2]: inactive; Potency [4]: inactive; Potency [10]: inactive; outcome [11]: inactive; Potency [6]: inactive; Potency [7]: 6.68 µM (active) and 4.17 µM (active); Potency [8]: 5.31 µM (active) and 4.17 µM (active)
